Data from publication PMC5540273 (PLoS ONE, 2017).

Assays:
Details in all cases: concentration: 1 μM, replicates: in singlicate; n = 1
CAMK1B = tested on: CAMK1B
CAMK1D = tested on: CAMK1D
CAMK1G = tested on: CAMK1G
CAMK1 = tested on: CAMK1
CAMK2A = tested on: CAMK2A
CAMK2B = tested on: CAMK2B
CAMK2D = tested on: CAMK2D
CAMK2G = tested on: CAMK2G
CAMK4 = tested on: CAMK4
CAMKK1 = tested on: CAMKK1
CAMKK2 = tested on: CAMKK2
CASK = tested on: CASK
CDC2L1 = tested on: T1, CDC2L1
T1 construct: gene CDK11B

CDC2L2 = tested on: CDC2L2
CDC2L5 = tested on: T2, CDC2L5
T2 construct: gene CDK13

CDK11 = tested on: T3, CDK11
T3 construct: gene CDK19

CDK2 = tested on: CDK2
CDK3 = tested on: CDK3
CDK4-cyclinD1 = tested on: CDK4-cyclinD1
CDK4-cyclinD3 = tested on: CDK4-cyclinD3
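Also: KINOMEscan kinase panel screen.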

SMILES	%Inh (CAMK1B)	%Inh (CAMK1D)	%Inh (CAMK1G)	%Inh (CAMK1)	%Inh (CAMK2A)	%Inh (CAMK2B)	%Inh (CAMK2D)	%Inh (CAMK2G)	%Inh (CAMK4)	%Inh (CAMKK1)	%Inh (CAMKK2)	%Inh (CASK)	%Inh (CDC2L1)	%Inh (CDC2L2)	%Inh (CDC2L5)	%Inh (CDK11)	%Inh (CDK2)	%Inh (CDK3)	%Inh (CDK4-cyclinD1)	%Inh (CDK4-cyclinD3)
COc1ccc(Nc2nccc(-c3cccc(NC(=O)c4cc5cc(F)ccc5[nH]4)c3)n2)cc1 [GSK1229782]	0%	20%	13%	36%	0%	0%	23%	34%	0%	20%	29%	14%	4%	24%	0%	24%	17%	20%	17%	0%
O=C(Nc1n[nH]c2nc(-c3nccs3)c(Br)cc12)C1CC1 [SB-742251]	19%	0%	0%	0%	0%	0%	0%	0%	0%	0%	0%	42%	0%	0%	13%	0%	81%	50%	65%	25%
Fc1cc(Cl)ccc1Nc1ccnc2cc(-c3ccc(CN4CCCCC4)o3)ccc12 [GW560116]	0%	8%	0%	3%	0%	0%	8%	26%	0%	4%	22%	2%	0%	20%	0%	0%	0%	5%	4%	0%
COC(=O)c1c(-c2ccccc2)c2cc(C(=O)O)ccc2c(=O)n1Cc1ccccc1	0%	1%	6%	1%	0%	0%	5%	0%	18%	0%	0%	18%	0%	3%	40%	0%	0%	0%	0%	0%
CS(=O)(=O)c1ccc(-c2nc3n(c2-c2ccncc2)CCC3)cc1 [SKF-105942]	7%	0%	14%	8%	0%	0%	6%	6%	0%	0%	0%	26%	100%	0%	0%	0%	0%	28%	0%	6%
